Measurements taken from PubChem BioAssay (NCI).
The panel holds about 83,000 compounds, 20% with a hit somewhere; the sample as a whole holds those more often.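 Treatment: one concentration, 48 hours, 96-well format. Scoring: percent growth, with anything below 10 considered active.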 Unmarked numbers belong to inactive results. Activity calls are given as the source filed them.

Each compound was assayed on HL-60(TB) leukemia (assay: NCI-60 one-dose screen, 48 h (100 = growth as untreated, 0 = no growth, -100 = all killed)). Conditions: 10 µM unless noted.

How did the growth turn out when COC(=O)[C@]12CC[C@@H](C)[C@H](C)[C@@H]1C1=CC[C@@H]3[C@@]4(C)C(C=O)=C[C@@](C)(COS(C)(=O)=O)C4[C@H](O)C[C@@]3(C)[C@]1(C)CC2 (stereo partly drawn) was run?
The growth was -34.4% (active).

With CC/C(=C(\c1ccc(O)cc1)c1ccc(OCCN(C)CCN(C)C(=O)CCCCC(=O)c2c(C)[nH]c(/C=C3\N=C(c4ccc[nH]4)C=C3OC)c2C)cc1)c1ccccc1 as the compound, how does the growth read?
The growth was 103%.

For Nc1nc(N)c2c(ccc3nccc32)[nH]1, which growth is on record?
Its growth is 16.5%.

How did the growth turn out when Nc1ncc(-c2ccc3ncnc(N4CCc5cc(F)c(Cl)cc54)c3c2)cc1C=O was run?
Its growth is 2.72% (active).

With O=C(Cc1ccc(/C=C/C(=O)c2ncc[nH]2)cc1)Nc1ccc(Br)cc1 as the compound, how does the growth read?
The growth was 0.0282% (active).

For Nc1nc(NC2CC2)c2ncn(C3C=CC(CO)C3)c2n1 (stereo not drawn), which growth is on record?
Its growth is 86.6%.

How did the growth turn out when NC(=O)c1ncn(C2OC(CO)C(O)C2O)n1 (stereo not drawn) was run?
The growth was 83.1%.

COC(=O)c1c2c(n3ccccc13)C(=O)c1ccccc1C2=O was tested. Which growth did it give?
Its growth is 58.6%.

With COc1cc2nc(N3CCC[C@H](NC4=CC(=O)c5ccccc5C4=O)C3)nc(N)c2cc1OC as the compound, how does the growth read?
Its growth is -64.6% (active).

For COc1cc([C@@H]2c3cc4c(cc3[C@H](O)[C@H]3COC(=O)[C@H]23)OCO4)cc(OC)c1OC, which growth is on record?
The growth was -50.2% (active).

How did the growth turn out when O=CN/N=C/c1ccc(Cl)c([N+](=O)[O-])c1 was run?
Its growth is 11.1%.

For CS/C(=C\c1ccc(C(=O)c2ccc(C)cc2)n1C)S(C)=O (stereo not drawn), which growth is on record?
Its growth is 53.6% [100 µM].

With COc1cc2ncnc(Nc3ccc(Oc4ccnc(C)c4)c(C)c3)c2cc1NC(=O)CC1CCSS1 (stereo not drawn) as the compound, how does the growth read?
The growth was -45.8% (active).
